# Results: PubChem BioAssay AID686997 (Broad Institute, 2013)
# Measured potencies and affinities stand elsewhere. The source made the active and inactive calls.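 Rule for the calls: active = compound lowering the viability signal whose fitted half-maximal dose is at most twice its top tested dose; inconclusive = flat curve with 30 to 70% inhibition, or poor fit; inactive = the rest.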
# Test: PubChem AID 686997
# Conditions: C. neoformans growth, alamar blue, 72 h (sorbitol counter-screen); series mostly up to 35 µM; activity change, negative = inhibition: at the top concentration
row,Structure (SMILES),"activity change, negative = inhibition"
1,O=C(NC(=S)Nc1ccc(Br)cc1)C1CCC1,1.92% (inactive)
2,COC(=O)C1=C(C)N(Cc2ccc(F)cc2)C(=S)NC1c1ccc(F)cc1 (stereo not drawn),17.6% [at 16 µM] (inactive)
3,Fc1ccccc1NC(=S)NCCc1cccc(Cl)c1,-1.31% (inactive)
4,CCc1ccc(C(=O)NC(=S)NCc2cccnc2)cc1,7.29% (inactive)
5,COC(=O)C1=C(C)N(CC(C)C)C(=S)NC1c1cccc(F)c1 (stereo not drawn),4.94% [at 42 µM] (inactive)
6,CCCCN1C(=S)NC[C@@H]1Cc1ccccc1,2.5% (inactive)
7,COc1ccccc1NC(=S)NCc1ccc(Cl)cc1,1.84% (inactive)
8,CCc1nc(N2CCCCC2C)c2oc3ccccc3c2n1 (stereo not drawn),9.52% (inactive)
9,S=C(NCCCc1ccccc1)Nc1ccccc1,10.1% (inactive)
10,CCc1ccc(C(C)NC(=S)NCc2ccc(F)cc2)cc1 (stereo not drawn),4.02% (inactive)
11,O=C(NC(=S)Nc1cc(Cl)ccc1N1CCOCC1)c1ccccc1[N+](=O)[O-],9.06% (inactive)
12,CO[C@H]1CN(C)C(=O)c2cc(NC(=O)C3CC3)ccc2OC[C@@H](C)N(Cc2cncnc2)C[C@H]1C,8.68% (inactive)
13,CCOC(=O)NC(=S)Nc1ccc(C(C)(C)C)cc1,-8.87% (inactive)
14,O=C(Cc1ccccc1)N[C@H]1C=C[C@@H](CC(=O)N2CCOCC2)O[C@@H]1CO,15.1% (inactive)
15,O=C(NC(=S)Nc1ccccc1N1CCCC1)c1ccc([N+](=O)[O-])cc1,-3.51% (inactive)
16,COC(=O)C1=C(C)N(Cc2ccccc2)C(=S)N[C@H]1c1cccc(F)c1,-1.98% (inactive)
17,Cc1cc(C(=O)NC(=S)Nc2ccccc2N2CCOCC2)ccc1[N+](=O)[O-],3.41% (inactive)

row,Structure (SMILES),"activity change, negative = inhibition"
1,COc1ccccc1CNC(=S)NCc1ccc(Cl)cc1,-4.87% (inactive)
2,COc1ccccc1NC(=S)NCc1ccccc1Cl,7.46% (inactive)
3,COc1cccc(NC(=S)NC(=O)Cc2ccc(Cl)cc2)c1,7.7% (inactive)
4,O=C(NCCN1CCCCC1)[C@H]1N[C@H]2c3ccc(-c4ccncc4)c(=O)n3C[C@H]2[C@@H]1CO,13.6% (inactive)
5,COc1ccc(CNC(=S)NCc2ccc(OC(C)C)cc2)cc1,1.25% (inactive)
6,Cc1ccc(C(=O)NC(=S)Nc2ccc(N3CCOCC3)cc2)cc1,9.23% (inactive)
7,CCCCNC(=S)N/N=C/c1ccc(C#N)cc1,-5.24% (inactive)
8,Fc1ccccc1NC(=S)NN(Cc1ccccc1)c1ccccc1,-2.68% (inactive)
9,O=C(NC(=S)NCC1COc2ccccc2O1)c1ccc(Cl)cc1 (stereo not drawn),16.9% [at 46 µM] (inactive)
10,S=C(NCc1ccccc1)NCC1COc2ccccc2O1 (stereo not drawn),-4.42% (inactive)
11,O=C(NC(=S)Nc1ccccc1N1CCCC1)c1ccccc1[N+](=O)[O-],3.81% (inactive)
12,O=C(NC(=S)Nc1ccccc1N1CCOCC1)c1cccc([N+](=O)[O-])c1,5.09% (inactive)
13,Cc1ccc(C)c(NC(=O)C2(C)CCCN2C(=O)C(C)C)c1 (stereo not drawn),13.8% [at 56 µM] (inactive)
14,COc1ccc(NC(=S)NCc2ccc(Cl)cc2)c(OC)c1,8.07% (inactive)
15,CC(C)CC1(C)N=C(c2ccccc2)C(=S)N1 (stereo not drawn),8.07% (inactive)
16,O=C(NC(=S)Nc1cccc(F)c1)c1cccc([N+](=O)[O-])c1,7.08% (inactive)
